We go through 14 compounds from PubChem BioAssay (Tox21).

Assay [1] deals with Glucocorticoid receptor (Homo sapiens) (UniProt P04150). Kind of assay: qHTS assay to identify small molecule antagonists of the glucocorticoid receptor (GR) signaling pathway (AID 720692; active means well fitted inhibition curve with a large enough effect in the signal ratio in the repeat runs, not every such curve was filed as active; the % refers to the signal ratio; further: potency means the concentration at half of the fitted maximal effect). A digest of the protocol: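 Inhibition of dexamethasone-driven (5 nM final) beta-lactamase expression was measured in GRE-reporter HeLa cells over 18 h at 37C. Fluorescence was read after 2 h with the B/G FRET substrate at room temperature.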
Glucocorticoid receptor (Homo sapiens), sequence (P04150 whole entry, looked up): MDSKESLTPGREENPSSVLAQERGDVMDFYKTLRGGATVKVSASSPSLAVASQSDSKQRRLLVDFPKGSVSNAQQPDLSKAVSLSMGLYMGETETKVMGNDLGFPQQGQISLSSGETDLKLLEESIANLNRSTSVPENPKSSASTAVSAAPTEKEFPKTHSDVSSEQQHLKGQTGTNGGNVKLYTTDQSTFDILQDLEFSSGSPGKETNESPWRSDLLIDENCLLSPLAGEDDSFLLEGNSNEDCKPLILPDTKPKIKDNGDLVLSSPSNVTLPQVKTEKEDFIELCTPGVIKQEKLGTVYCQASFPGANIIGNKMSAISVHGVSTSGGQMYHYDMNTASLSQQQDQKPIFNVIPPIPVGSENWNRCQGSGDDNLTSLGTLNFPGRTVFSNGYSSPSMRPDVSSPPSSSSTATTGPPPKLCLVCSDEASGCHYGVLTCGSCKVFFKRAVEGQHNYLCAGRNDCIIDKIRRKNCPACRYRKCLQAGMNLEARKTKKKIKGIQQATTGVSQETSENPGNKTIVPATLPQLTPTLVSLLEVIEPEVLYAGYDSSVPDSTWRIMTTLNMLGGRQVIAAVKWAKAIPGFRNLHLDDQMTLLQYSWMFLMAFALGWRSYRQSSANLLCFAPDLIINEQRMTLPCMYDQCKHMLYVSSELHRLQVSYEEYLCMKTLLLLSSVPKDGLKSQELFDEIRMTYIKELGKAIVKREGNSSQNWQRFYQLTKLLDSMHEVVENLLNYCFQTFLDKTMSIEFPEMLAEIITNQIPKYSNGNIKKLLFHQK

Assay [2] has as its target Bile acid receptor (Homo sapiens) (UniProt Q96RI1). The assay can be described thus: qHTS assay to identify small molecule agonists of the farnesoid-X-receptor (FXR) signaling pathway (AID 743220; active means well fitted activation curve with a large enough effect in the signal ratio in the repeat runs, not every such curve was filed as active; the % refers to the signal ratio). A digest of the protocol: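 FXR-UAS-bla HEK 293T cells carrying a UAS-driven beta-lactamase reporter were plated for 5 h at 37C/5% CO2, then exposed to DMSO-dissolved Tox21 10K compounds for 16 h at 37C. A LiveBLAzer B/G FRET substrate was loaded for 2 h at room temperature before fluorescence reading.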
In general terms: qHTS replaces the single test concentration by a dilution series.

The nature of assay [3]: qHTS assay for small molecule disruptors of the mitochondrial membrane potential - cell viability (AID 720634; calls by dose curve; further: nearly all actives have a fitted effect of over 20% in size; further: potency means the concentration at half of the fitted maximal effect). The essentials: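 Cytotoxicity was quantified from ATP content by CellTiter-Glo luminescence in the same wells as the MMP dye read-out. HepG2 (2,000 cells/well) were plated overnight and exposed to compounds for 1 hr at 37 C.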
Assay [4] is described as follows: qHTS assay to identify small molecule antagonists of the estrogen receptor alpha (ER-alpha) signaling pathway using the BG1 cell line (AID 743080; calls by dose curve;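 further: BG1 cells stimulated with 17beta-estradiol alongside compound; nearly all actives have a fitted effect of over 25% in size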; further: potency means the concentration at half of the fitted maximal effect). The essentials:
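Endogenous full-length ER-alpha in BG1-Luc-4E2 cells drives a stably integrated 4×ERE luciferase gene; compounds were tested against 17beta-estradiol over 21.5 h, with luminescence and multiplexed viability fluorescence recorded.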

The nature of assay [5]: qHTS assay to identify small molecule antagonists of the peroxisome proliferator-activated receptor gamma (PPARg) signaling pathway - cell viability counter screen (AID 743194). Further: nearly all actives have a fitted effect of over 55% in size. Further: potency means the concentration at half of the fitted maximal effect. The note with it: Potency: co-treated with 50 nM rosiglitazone unless noted. A digest of the protocol:
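PPARg-UAS-bla HEK293H cells were plated, rested 5 h at 37 C, then treated with compounds plus rosiglitazone (50 nM final) for 17 h at 37 C; viability was then read by CellTiter-Glo luminescence after 30 min at room temperature.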

Assay [6] in a line: qHTS assay for small molecule activators of the heat shock response signaling pathway - cell viability counter screen (AID 743209). Further: nearly all actives have a fitted effect of over 50% in size. Further: potency means the concentration at half of the fitted maximal effect. A digest of the protocol:
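Cytotoxicity counter screen run in the same wells as the heat-shock bla reporter assay: HeLa HSE-bla cells, 5 h compound exposure at 37 C, viability read by CellTiter-Glo luminescence.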

Assay [7] addresses Peroxisome proliferator-activated receptor delta (Homo sapiens) (UniProt Q03181). The assay can be described thus: qHTS assay to identify small molecule agonists of the peroxisome proliferator-activated receptor delta (PPARd) signaling pathway (AID 743212; calls by dose curve). The essentials:
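Cells expressing a UAS-driven beta-lactamase reporter (PPARd-bla HEK293H) were given test compounds after a 5 h settle and kept at 37 C. Reporter activity was then measured as FRET fluorescence using LiveBLAzer B/G substrate.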

The target is the same in assay [8]. The assay can be described thus: qHTS assay to identify small molecule antagonists of the peroxisome proliferator-activated receptor delta (PPARd) signaling pathway (AID 743215; active means well fitted inhibition curve with a large enough effect in the signal ratio in the repeat runs, not every such curve was filed as active; the % refers to the signal ratio;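 further: cells stimulated with agonist L165041 at 300 nM final during compound exposure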; further: potency means the concentration at half of the fitted maximal effect). A digest of the protocol: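 Agonist L165041 (300 nM final) added with compound to PPARd-bla HEK293H UAS-bla reporter cells; 17 h incubation at 37 C. Read-out: LiveBLAzer FRET substrate, 2 h at room temperature, fluorescence intensity.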

The nature of assay [9]: qHTS assay to identify small molecule antagonists of the vitamin D receptor (VDR) signaling pathway - cell viability counter screen (AID 743225). Further: nearly all actives have a fitted effect of over 50% in size. Further: potency means the concentration at half of the fitted maximal effect. The essentials: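 Cytotoxicity counter screen read by CellTiter-Glo luminescence (30 min, room temperature) in the same wells as the VDR-bla antagonist readout. HEK 293T VDR-UAS-bla cells had 16 h at 37C with compound and 3 nM (final) 1-alpha,25-dihydroxyvitamin D3, then 2 h with FRET substrate.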

Assay [10] is described as follows: qHTS assay to identify small molecule agonists of the retinoic acid receptor (RAR) signaling pathway (AID 1159553). The essentials:
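Luminescence was measured 30 min after luciferase reagent addition at room temperature. Before that, C3RL4 reporter cells (1,000 per well, plated overnight) were treated with compound for 6 hr at 37 C and 5% CO2.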

Assay [11] is described as follows: qHTS assay for small molecules that induce genotoxicity in human embryonic kidney cells expressing luciferase-tagged ATAD5 - cell viability (AID 651634; calls by dose curve; further: nearly all actives have a fitted effect of over 25% in size; further: potency means the concentration at half of the fitted maximal effect). The essentials: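 Cytotoxicity counter-readout: after 15.5 hr compound treatment at 37C, live-cell protease activity in ATAD5-luciferase HEK293T cells measured by CellTiter-Fluor fluorescence, 30 min development at 37C.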

The target in assay [12] is Glucocorticoid receptor (Homo sapiens) (UniProt P04150). The assay can be described thus: qHTS assay to identify small molecule agonists of the glucocorticoid receptor (GR) signaling pathway (AID 720691; active means well fitted activation curve with a large enough effect in the signal ratio in the repeat runs, not every such curve was filed as active; the % refers to the signal ratio; further: potency means the concentration at half of the fitted maximal effect). A digest of the protocol:
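Agonist-mode qHTS in HeLa cells stably expressing a glucocorticoid-response-element beta-lactamase reporter. Fluorescence intensity read with FRET substrate (2 h, room temperature) after 18 h compound treatment at 37 C.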

Assay [13] is described as follows: qHTS assay to identify small molecule that activate the aryl hydrocarbon receptor (AhR) signaling pathway - cell viability counter screen (AID 743086). Further: nearly all actives have a fitted effect of over 45% in size. Further: potency means the concentration at half of the fitted maximal effect. A digest of the protocol: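 HepG2-AhR-luc (HG2L7.5c1) cells, 4000/well, were preincubated 5 h at 37C, exposed to compound in qHTS format for 24 hr at 37C, then given CellTiter-Fluor for 30 min; viability was read as fluorescence in the reporter wells.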

Assay [14] relates to thyroid hormone receptor (rat, GH3 cells). The assay can be described thus: qHTS assay to identify small molecule agonists of the thyroid receptor (TR) signaling pathway (AID 743066; calls by dose curve).
Assay [15] addresses Peroxisome proliferator-activated receptor gamma (Homo sapiens) (UniProt P37231). The assay can be described thus: qHTS assay to identify small molecule agonists of the peroxisome proliferator-activated receptor gamma (PPARg) signaling pathway (AID 743094; active means well fitted activation curve with a large enough effect in the signal ratio in the repeat runs, not every such curve was filed as active; the % refers to the signal ratio). The essentials:
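Agonist activity was taken from a beta-lactamase reporter (FRET substrate, 1 h at room temperature) in HEK293H cells carrying a PPARg UAS-bla construct. Compounds in DMSO were incubated 17 h at 37C after a 5 h cell pre-incubation.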

Assay [16] can be described thus: qHTS assay to identify small molecule antagonists of the peroxisome proliferator-activated receptor delta (PPARd) signaling pathway - cell viability counter screen (AID 743213). Further: nearly all actives have a fitted effect of over 50% in size. Further: potency means the concentration at half of the fitted maximal effect. The essentials:
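HEK293H cells with the PPARd UAS-bla reporter, co-treated 17 h at 37 C with compounds and L165041 (300 nM final), were lysed with CellTiter-Glo. Luminescence indicated viable cell content.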

Assay [17] concerns the target Vitamin D3 receptor (Homo sapiens) (UniProt P11473). The assay can be described thus: qHTS assay to identify small molecule agonists of the vitamin D receptor (VDR) signaling pathway (AID 743222; calls by dose curve). The essentials: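 Agonist mode, beta-lactamase reporter: fluorescence from LiveBLAzer B/G FRET substrate (2 h, room temperature) read after 16 h compound treatment at 37 C of VDR-bla cells, which were pre-incubated 4 h after seeding.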

Assay [18] can be described thus: qHTS assay to identify small molecule antagonists of the retinoid-related orphan receptor gamma (ROR-gamma) signaling pathway - cell viability counter screen (AID 1159520). Further: nearly all actives have a fitted effect of over 50% in size. Further: potency means the concentration at half of the fitted maximal effect. A digest of the protocol:
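Tet-on ROR gamma CHO cells (1,000/well) were plated 4 hr, given compounds in DMSO for 2 hr at 37 C, then induced with 1 uM final doxycycline for 16 hr. Viability was read as ATP by CellTiter-Glo luminescence after 30 min.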

Assay [19] in a line: qHTS assay to identify small molecule antagonists of the glucocorticoid receptor (GR) signaling pathway - cell viability counter screen (AID 720693). Further: nearly all actives have a fitted effect of over 55% in size. Further: potency means the concentration at half of the fitted maximal effect.
Assay [20] concerns the target Androgen receptor (Homo sapiens) (UniProt P10275). Kind of assay: qHTS assay to identify small molecule agonists of the androgen receptor (AR) signaling pathway using the MDA cell line (AID 743040; further: nearly all actives have a fitted effect of over 20% in size). The essentials:
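Agonist activity is measured as luciferase luminescence in human MDA-kb2 cells whose MMTV reporter responds to both AR and GR. Compounds in DMSO incubate 16 h at 37C, 0% CO2, and ONE-Glo is read after 30 min.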

Several values for one entry are separate records, joined by “and”; a condition that tells them apart may be missing. Identical values can stand only once. Results filed as inconclusive are left out. Some compounds were tested as several samples or in several runs, with calls that do not always agree. Activity calls are given as the source filed them. Unless noted, the call rests on the fitted dose curve; in most records, active means well fitted curve in the direction sought with a large enough effect in the repeat runs; inconclusive means weak or mixed curves; inactive means no such curve, though single readings can be large; an effect the other way counts as inactive or inconclusive.

Peroxisome proliferator-activated receptor gamma (Homo sapiens), sequence (P37231 whole entry, looked up): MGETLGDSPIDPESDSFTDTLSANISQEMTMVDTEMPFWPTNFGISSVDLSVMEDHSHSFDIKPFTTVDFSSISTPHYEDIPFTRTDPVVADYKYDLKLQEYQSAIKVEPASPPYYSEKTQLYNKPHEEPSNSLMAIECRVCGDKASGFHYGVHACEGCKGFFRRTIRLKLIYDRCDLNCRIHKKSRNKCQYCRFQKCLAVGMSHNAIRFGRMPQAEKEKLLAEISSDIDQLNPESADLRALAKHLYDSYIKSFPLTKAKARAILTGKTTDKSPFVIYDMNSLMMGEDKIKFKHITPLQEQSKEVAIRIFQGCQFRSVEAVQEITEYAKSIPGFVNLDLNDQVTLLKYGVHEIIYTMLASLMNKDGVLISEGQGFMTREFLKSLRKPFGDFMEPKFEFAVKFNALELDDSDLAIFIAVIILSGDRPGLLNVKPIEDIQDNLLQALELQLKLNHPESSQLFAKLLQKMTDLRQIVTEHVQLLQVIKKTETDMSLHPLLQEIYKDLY
Bile acid receptor (Homo sapiens), sequence (Q96RI1 whole entry, looked up): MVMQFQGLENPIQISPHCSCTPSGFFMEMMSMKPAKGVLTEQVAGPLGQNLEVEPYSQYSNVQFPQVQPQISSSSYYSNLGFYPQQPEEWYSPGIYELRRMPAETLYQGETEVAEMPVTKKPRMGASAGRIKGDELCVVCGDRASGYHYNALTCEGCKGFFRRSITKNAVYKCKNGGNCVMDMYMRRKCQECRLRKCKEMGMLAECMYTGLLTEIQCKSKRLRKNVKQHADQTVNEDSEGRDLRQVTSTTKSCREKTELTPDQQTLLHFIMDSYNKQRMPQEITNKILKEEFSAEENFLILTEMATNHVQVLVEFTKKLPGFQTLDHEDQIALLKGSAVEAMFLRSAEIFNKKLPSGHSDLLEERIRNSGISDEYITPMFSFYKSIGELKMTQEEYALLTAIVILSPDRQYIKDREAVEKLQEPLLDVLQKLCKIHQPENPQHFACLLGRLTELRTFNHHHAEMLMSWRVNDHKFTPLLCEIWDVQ
Peroxisome proliferator-activated receptor delta (Homo sapiens), sequence (Q03181 whole entry, looked up): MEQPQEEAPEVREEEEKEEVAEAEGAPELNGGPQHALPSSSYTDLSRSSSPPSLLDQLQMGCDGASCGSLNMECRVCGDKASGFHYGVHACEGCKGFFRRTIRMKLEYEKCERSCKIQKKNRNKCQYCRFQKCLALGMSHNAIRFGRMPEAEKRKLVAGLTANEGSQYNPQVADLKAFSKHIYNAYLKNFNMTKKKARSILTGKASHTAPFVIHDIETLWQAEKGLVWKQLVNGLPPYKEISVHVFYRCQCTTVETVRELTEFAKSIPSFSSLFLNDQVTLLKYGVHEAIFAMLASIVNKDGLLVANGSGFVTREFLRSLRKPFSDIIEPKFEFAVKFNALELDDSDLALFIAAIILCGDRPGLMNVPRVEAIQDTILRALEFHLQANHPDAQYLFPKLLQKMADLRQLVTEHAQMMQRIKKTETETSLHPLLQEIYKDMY
Vitamin D3 receptor (Homo sapiens), sequence (P11473 whole entry, looked up): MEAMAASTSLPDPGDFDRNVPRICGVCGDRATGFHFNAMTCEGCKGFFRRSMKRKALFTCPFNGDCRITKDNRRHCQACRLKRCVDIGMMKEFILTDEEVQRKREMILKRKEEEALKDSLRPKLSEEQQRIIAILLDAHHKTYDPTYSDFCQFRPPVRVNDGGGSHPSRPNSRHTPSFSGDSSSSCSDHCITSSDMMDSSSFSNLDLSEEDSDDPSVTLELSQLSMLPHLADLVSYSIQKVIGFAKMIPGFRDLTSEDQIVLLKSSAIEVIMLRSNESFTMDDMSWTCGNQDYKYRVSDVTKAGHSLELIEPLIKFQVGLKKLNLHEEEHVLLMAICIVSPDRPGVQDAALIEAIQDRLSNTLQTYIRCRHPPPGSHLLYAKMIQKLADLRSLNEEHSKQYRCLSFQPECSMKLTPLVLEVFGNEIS
Androgen receptor (Homo sapiens), sequence (P10275 whole entry, looked up): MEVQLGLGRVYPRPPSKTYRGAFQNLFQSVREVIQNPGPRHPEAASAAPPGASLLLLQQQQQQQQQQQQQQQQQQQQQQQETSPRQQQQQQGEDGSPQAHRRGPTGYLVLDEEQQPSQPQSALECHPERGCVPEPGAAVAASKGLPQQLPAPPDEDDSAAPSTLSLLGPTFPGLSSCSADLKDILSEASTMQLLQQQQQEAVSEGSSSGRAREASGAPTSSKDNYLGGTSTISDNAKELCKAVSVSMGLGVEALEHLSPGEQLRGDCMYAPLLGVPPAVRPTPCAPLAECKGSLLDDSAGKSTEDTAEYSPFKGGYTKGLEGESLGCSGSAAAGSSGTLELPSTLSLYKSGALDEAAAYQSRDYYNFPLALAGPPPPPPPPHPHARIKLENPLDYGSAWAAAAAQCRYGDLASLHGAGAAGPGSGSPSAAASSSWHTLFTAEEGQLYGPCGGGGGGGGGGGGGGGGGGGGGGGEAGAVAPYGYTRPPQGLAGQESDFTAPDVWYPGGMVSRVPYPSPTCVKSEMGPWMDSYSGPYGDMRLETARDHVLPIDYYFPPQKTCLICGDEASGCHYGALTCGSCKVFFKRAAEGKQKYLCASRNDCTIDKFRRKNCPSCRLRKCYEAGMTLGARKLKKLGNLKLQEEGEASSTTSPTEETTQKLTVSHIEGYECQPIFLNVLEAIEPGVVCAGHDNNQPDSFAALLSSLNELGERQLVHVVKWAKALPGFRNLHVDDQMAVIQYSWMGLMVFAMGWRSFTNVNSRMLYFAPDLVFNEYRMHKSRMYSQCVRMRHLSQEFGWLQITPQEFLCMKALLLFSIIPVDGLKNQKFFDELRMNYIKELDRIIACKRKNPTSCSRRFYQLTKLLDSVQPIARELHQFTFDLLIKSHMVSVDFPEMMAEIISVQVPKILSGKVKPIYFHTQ

As for `CCC(C)=O`, the Potency entry in assay [1] was “inactive”. The compound was called inactive in [2].
For the compound `CC1COC(Cn2cncn2)(c2ccc(Oc3ccc(Cl)cc3)cc2Cl)O1` (configuration not stated), the Potency was 2.43 µM (active) in [3]; 43.6 µM (active) in assay [1]; 13.7 µM (active) in [4]; 49 µM (active) in assay [5]; 49 µM (active) in [8]; 49 µM (active) in [9]. Further, in assay [6], the Potency entry was “inactive”. Further, the result in [7], in assay [2] and in assay [10] was inactive.
Regarding `COc1ccc(C(c2ccc(OC)cc2)C(Cl)(Cl)Cl)cc1`, the Potency entry in [11], in assay [12], in [4] and in assay [13] was “inactive” each time. Besides, the Potency in assay [1] was 34.5 µM (active). Further, the result in [10] was inactive.
In the case of `CN1CSC(=S)N(C)C1`, the Potency entry in assay [11], in assay [3], in assay [14], in assay [15], in assay [5] and in assay [9] was “inactive” in each case. Further, the Potency in assay [12] was 1.94 µM (active); in [6], “inactive and 1.09 µM (active)”; in assay [16], 7.72 µM (active) and 5.48 µM (active). In addition, the outcome in [2] was inactive.
Turning to `ClC1=C(Cl)[C@]2(Cl)[C@@H]3[C@@H](Cl)[C@H]4O[C@H]4[C@@H]3C1(Cl)C2(Cl)Cl`, the Potency result in assay [11], in assay [3], in assay [4], in assay [13], in assay [15] and in assay [16] was “inactive” each time. For the same compound, the Potency result in [8] was “inactive”. Further, the Potency in assay [5] is 43.6 µM (active). Also, the compound was classed as inactive in assay [7] and in assay [17].
Turning to `N#Cc1cc([N+](=O)[O-])ccc1N`, the Potency entry in assay [18] is “inactive”.
`CCOC(=O)C(O)(c1ccc(Cl)cc1)c1ccc(Cl)cc1`: the Potency in assay [3] was 30.9 µM (active); in assay [19] it was 17.6 µM (active); in [13], 61.8 µM (active) and inactive; in assay [6], 7.84 µM (active) and inactive; in assay [16] it was 22.1 µM (active); in [9], 11.1 µM (active) and 38.9 µM (active). The Potency result in assay [20], in assay [14] and in assay [15] was “inactive” throughout. In addition, the outcome in assay [7] and in [17] was inactive.
With `O=S(=O)(C(Cl)(Cl)Cl)C(Cl)(Cl)Cl`, the Potency in [18] is 17.2 µM (active).
For the compound `CO/C=C(/C(=O)OC)c1ccccc1Oc1cc(Oc2ccccc2C#N)ncn1`, in assay [11], the Potency was 7.31 µM (active). The Potency result in [12], in [20], in assay [14] and in assay [6] was “inactive” in each case. The compound was called inactive in assay [10].
Turning to `Nc1ccc(Cl)cc1Cl`, the result in assay [7] was inactive.
Regarding `Cc1cccc(C)c1[N+](=O)[O-]`, in assay [1], the Potency result was “inactive”.
Same read-out and setting: under `Brc1ccc(-c2ccccc2)cc1` stands “inactive”.
Turning to `CCCCC(CC)COC(=O)CCCCC(=O)OCC(CC)CCCC` (configuration not stated), the Potency result in assay [8] was “inactive”.
As for `Clc1ccccc1-c1ccccc1Cl`, the Potency entry in [12], in assay [19], in assay [13], in assay [15], in assay [6] and in assay [16] was “inactive” throughout. For the same compound, the Potency result in [8] and in assay [9] was “inactive” each time. Moreover, the call in [7], in assay [17] and in assay [10] was inactive.
